Inhibition data for one compound are collected here from ChEMBL document CHEMBL1961873, “Compounds: GSK PKIS; Assays: Nanosyn kinase panel” (2012).

In experiment [1] the target is Protein kinase C gamma type (Homo sapiens) (UniProt P05129). Conditions: at 1 µM.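 Note: each value is an averaged percent inhibition of the enzyme.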
The target of experiment [2] is T1, Protein kinase C iota type (Homo sapiens) (UniProt P41743).
T1 sequence (whole entry): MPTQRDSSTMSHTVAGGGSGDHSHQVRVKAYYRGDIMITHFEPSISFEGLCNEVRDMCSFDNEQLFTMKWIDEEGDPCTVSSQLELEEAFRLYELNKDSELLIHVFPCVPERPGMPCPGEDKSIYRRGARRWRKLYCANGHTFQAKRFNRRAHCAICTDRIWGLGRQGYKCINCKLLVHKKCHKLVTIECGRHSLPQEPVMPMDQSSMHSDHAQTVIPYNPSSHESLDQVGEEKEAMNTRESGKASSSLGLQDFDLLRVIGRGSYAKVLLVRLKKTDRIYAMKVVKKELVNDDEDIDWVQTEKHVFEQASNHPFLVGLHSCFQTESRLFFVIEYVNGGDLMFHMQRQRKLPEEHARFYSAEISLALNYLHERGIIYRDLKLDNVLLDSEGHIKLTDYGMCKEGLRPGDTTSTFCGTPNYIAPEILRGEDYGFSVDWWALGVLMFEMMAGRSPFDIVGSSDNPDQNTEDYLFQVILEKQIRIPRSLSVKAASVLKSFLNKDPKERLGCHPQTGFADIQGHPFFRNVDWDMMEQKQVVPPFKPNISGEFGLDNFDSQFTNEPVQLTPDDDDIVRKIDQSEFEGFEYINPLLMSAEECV
Conditions: at 0.1 µM.

Experiment [3] has as its target T1, Protein kinase C iota type (Homo sapiens). Conditions: at 1 µM.
For experiment [4], the target named is Protein kinase C theta type (Homo sapiens) (UniProt Q04759). Conditions: at 0.1 µM.
The target is the same in experiment [5]. The settings on record: at 1 µM.
The target of experiment [6] is Protein kinase C beta type (Homo sapiens) (UniProt P05771). The settings on record: at 0.1 µM.
The target is the same in experiment [7]. Conditions: at 1 µM.
Experiment [8] concerns the target T2, Serine/threonine-protein kinase D1 (Homo sapiens) (UniProt Q15139).
T2 sequence (whole entry): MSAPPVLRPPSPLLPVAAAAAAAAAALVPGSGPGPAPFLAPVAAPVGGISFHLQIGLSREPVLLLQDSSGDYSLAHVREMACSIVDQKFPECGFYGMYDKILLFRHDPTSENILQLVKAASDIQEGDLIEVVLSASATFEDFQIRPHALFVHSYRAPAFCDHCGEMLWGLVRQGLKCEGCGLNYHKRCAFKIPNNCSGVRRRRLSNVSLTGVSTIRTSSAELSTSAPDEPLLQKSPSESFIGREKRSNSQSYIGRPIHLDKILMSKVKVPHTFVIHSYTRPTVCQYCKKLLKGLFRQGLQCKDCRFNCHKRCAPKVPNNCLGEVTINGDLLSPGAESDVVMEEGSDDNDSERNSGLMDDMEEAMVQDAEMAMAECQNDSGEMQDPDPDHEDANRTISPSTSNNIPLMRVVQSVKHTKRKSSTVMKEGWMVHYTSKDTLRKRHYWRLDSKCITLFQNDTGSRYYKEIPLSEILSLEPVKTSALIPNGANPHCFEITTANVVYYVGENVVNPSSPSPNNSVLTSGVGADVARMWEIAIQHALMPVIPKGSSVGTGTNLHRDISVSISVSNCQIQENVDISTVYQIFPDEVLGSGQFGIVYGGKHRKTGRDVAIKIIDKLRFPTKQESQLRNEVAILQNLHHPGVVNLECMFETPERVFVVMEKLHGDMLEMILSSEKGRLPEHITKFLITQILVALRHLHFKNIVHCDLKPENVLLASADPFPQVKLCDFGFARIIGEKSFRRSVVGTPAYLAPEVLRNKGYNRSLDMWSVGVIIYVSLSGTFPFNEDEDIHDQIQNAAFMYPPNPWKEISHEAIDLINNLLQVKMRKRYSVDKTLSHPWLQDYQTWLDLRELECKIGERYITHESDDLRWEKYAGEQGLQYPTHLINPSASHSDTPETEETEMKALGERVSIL
The settings on record: at 0.1 µM.

The target in experiment [9] is T2, Serine/threonine-protein kinase D1 (Homo sapiens). The settings on record: at 1 µM.
Experiment [10] concerns the target T3, Serine/threonine-protein kinase D2 (Homo sapiens) (UniProt Q9BZL6).
T3 sequence (whole entry): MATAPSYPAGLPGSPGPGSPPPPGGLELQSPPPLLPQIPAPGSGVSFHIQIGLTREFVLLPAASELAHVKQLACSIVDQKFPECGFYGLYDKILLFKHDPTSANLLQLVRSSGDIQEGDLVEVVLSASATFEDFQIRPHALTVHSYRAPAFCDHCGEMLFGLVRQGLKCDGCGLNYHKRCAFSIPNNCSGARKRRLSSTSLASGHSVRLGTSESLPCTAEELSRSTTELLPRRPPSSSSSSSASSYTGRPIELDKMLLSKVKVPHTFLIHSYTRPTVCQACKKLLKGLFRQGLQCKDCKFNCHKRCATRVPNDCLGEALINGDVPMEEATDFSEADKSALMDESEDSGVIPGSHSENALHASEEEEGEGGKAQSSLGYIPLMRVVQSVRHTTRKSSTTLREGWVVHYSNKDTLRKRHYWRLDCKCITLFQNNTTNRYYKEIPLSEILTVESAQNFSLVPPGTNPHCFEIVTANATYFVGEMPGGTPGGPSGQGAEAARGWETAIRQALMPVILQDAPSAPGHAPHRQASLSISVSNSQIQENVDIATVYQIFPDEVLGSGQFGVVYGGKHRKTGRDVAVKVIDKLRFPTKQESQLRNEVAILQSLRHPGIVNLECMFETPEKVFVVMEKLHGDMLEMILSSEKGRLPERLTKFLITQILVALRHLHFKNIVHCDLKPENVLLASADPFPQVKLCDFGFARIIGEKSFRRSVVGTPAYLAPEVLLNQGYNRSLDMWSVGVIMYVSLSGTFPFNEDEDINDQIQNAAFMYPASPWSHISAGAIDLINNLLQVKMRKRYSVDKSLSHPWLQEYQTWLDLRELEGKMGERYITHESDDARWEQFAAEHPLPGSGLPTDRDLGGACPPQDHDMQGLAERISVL
The settings on record: at 0.1 µM.

The target of experiment [11] is T3, Serine/threonine-protein kinase D2 (Homo sapiens). Conditions: at 1 µM.
In experiment [12] the target is T4, Serine/threonine-protein kinase D3 (Homo sapiens) (UniProt O94806).
T4 sequence (whole entry): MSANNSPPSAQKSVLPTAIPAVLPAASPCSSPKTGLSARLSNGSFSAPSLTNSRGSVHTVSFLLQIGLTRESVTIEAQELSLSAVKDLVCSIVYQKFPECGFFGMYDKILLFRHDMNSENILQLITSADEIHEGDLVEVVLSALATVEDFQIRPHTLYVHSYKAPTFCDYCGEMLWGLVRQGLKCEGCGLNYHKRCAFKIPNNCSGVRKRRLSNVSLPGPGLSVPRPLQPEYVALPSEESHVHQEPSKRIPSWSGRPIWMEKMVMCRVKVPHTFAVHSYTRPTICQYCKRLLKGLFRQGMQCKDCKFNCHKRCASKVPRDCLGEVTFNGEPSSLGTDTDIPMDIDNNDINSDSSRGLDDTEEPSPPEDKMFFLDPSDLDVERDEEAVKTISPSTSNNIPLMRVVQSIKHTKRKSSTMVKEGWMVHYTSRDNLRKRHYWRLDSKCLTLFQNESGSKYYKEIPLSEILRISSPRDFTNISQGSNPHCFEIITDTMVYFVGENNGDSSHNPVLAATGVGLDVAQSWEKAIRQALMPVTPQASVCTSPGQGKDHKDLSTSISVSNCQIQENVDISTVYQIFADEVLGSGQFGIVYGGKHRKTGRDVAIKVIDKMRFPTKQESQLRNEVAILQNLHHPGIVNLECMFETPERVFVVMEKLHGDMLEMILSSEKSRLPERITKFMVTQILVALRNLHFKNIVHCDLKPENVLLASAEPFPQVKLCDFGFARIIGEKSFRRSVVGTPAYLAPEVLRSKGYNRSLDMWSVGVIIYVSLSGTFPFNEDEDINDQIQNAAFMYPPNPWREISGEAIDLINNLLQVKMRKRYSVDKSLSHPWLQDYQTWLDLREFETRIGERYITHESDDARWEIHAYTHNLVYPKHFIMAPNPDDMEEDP
Conditions: at 0.1 µM.

Experiment [13] deals with T4, Serine/threonine-protein kinase D3 (Homo sapiens). Conditions: at 1 µM.
Experiment [14] addresses T5, cGMP-dependent protein kinase 1 (Homo sapiens) (UniProt Q13976).
T5 sequence (whole entry): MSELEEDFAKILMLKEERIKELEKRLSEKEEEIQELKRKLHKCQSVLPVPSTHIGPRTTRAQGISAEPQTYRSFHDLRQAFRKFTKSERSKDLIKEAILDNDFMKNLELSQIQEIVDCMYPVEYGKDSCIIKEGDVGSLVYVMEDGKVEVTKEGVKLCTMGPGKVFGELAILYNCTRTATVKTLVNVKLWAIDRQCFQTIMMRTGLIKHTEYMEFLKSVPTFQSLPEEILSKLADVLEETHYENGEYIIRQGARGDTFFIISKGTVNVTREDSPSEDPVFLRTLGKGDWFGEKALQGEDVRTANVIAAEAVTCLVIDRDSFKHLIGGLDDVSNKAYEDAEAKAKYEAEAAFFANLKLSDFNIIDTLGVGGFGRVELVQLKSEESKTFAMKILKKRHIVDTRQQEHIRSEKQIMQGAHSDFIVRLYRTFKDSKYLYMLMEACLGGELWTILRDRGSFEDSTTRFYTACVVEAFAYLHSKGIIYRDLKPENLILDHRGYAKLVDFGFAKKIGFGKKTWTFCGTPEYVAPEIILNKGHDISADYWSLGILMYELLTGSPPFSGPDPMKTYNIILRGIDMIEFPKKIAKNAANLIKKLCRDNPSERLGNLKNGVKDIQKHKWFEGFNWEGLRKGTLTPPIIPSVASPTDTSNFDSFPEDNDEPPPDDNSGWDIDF
The settings on record: at 0.1 µM.

Experiment [15] deals with T5, cGMP-dependent protein kinase 1 (Homo sapiens). Conditions: at 1 µM.
In experiment [16] the target is T6, cGMP-dependent protein kinase 2 (Homo sapiens) (UniProt Q13237).
T6 sequence (whole entry): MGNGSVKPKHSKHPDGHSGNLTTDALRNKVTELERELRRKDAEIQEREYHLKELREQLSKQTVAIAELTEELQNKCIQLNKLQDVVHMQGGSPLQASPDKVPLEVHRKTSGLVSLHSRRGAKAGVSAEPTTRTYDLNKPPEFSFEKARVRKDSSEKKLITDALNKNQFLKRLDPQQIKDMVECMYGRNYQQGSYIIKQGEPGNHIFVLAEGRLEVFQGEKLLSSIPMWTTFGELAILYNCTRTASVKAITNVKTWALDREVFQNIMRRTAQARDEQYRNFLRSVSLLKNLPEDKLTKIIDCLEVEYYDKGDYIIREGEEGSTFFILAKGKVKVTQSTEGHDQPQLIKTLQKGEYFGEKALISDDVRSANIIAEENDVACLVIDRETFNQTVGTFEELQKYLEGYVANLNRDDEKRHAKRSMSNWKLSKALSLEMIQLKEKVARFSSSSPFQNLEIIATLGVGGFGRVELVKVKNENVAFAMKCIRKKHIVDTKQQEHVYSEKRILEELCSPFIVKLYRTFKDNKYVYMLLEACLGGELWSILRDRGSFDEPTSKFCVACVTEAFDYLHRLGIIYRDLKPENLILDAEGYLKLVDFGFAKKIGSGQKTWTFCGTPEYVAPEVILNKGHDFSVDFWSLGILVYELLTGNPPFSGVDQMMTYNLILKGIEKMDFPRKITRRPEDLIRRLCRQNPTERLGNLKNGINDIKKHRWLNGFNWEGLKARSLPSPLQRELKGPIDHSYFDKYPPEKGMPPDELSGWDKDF
Conditions: at 0.1 µM.

Experiment [17] concerns the target T6, cGMP-dependent protein kinase 2 (Homo sapiens). Conditions: at 1 µM.
Experiment [18] has as its target T7, cAMP-dependent protein kinase catalytic subunit PRKX (Homo sapiens) (UniProt P51817).
T7 sequence (whole entry): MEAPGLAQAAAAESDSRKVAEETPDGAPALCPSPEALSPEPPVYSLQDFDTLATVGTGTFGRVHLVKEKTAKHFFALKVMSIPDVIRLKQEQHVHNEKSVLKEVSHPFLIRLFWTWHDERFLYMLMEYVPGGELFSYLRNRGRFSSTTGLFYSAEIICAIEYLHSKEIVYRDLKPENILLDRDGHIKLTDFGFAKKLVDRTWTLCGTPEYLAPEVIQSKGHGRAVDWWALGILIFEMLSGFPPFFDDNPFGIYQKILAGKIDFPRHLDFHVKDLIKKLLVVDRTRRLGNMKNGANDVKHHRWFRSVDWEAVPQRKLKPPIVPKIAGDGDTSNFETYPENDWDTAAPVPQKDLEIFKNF
Conditions: at 0.1 µM.

In experiment [19] the target is T7, cAMP-dependent protein kinase catalytic subunit PRKX (Homo sapiens). The settings on record: at 1 µM.
The target of experiment [20] is Rho-associated protein kinase 1 (Homo sapiens) (UniProt Q13464). Conditions: at 0.1 µM.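 Note: values are mean percent inhibition of ROCK1.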

SMILES strings stand for the structures.

One may read the inhibition as the change of the read-out against control, counted positive when it falls.

Protein kinase C beta type (Homo sapiens), sequence (P05771 2-671 limits assumed): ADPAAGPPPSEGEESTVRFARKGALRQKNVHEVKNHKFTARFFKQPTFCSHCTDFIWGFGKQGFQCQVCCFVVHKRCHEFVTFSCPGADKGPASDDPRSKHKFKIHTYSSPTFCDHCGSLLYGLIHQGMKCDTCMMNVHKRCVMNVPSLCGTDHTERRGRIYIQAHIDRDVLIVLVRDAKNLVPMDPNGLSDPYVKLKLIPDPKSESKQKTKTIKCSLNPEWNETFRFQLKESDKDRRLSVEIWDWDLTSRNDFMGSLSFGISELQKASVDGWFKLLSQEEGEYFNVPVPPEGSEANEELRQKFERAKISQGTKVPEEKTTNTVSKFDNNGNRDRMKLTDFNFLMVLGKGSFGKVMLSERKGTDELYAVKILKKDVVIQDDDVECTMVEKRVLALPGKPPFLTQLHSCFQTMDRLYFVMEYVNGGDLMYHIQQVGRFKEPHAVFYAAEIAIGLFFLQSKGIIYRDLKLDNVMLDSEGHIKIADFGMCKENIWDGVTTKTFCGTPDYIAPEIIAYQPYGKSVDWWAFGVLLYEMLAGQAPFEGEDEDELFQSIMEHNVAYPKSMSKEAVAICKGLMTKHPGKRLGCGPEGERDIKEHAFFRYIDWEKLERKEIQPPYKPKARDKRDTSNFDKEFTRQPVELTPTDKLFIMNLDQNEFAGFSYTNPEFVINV
Protein kinase C theta type (Homo sapiens), sequence (Q04759 whole entry, looked up): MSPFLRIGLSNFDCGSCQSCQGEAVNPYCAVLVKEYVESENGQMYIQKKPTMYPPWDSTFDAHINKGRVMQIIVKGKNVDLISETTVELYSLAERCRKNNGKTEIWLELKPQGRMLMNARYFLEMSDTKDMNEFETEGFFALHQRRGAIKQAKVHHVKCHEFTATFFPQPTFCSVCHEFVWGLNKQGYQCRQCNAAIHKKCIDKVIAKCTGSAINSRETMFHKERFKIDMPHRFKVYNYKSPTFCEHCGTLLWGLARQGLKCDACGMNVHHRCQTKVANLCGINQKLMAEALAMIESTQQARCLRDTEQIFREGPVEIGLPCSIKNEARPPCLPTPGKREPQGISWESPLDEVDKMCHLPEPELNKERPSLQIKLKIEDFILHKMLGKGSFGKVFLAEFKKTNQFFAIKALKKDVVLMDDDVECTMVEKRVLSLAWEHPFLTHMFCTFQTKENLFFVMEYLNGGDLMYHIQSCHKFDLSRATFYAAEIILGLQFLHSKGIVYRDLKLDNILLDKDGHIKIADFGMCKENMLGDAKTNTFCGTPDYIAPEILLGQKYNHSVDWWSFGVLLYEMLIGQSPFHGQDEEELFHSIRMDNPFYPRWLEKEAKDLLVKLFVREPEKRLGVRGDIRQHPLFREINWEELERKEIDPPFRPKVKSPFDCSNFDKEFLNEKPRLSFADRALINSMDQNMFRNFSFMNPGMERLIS
Rho-associated protein kinase 1 (Homo sapiens), sequence (Q13464 2-1354 limits assumed): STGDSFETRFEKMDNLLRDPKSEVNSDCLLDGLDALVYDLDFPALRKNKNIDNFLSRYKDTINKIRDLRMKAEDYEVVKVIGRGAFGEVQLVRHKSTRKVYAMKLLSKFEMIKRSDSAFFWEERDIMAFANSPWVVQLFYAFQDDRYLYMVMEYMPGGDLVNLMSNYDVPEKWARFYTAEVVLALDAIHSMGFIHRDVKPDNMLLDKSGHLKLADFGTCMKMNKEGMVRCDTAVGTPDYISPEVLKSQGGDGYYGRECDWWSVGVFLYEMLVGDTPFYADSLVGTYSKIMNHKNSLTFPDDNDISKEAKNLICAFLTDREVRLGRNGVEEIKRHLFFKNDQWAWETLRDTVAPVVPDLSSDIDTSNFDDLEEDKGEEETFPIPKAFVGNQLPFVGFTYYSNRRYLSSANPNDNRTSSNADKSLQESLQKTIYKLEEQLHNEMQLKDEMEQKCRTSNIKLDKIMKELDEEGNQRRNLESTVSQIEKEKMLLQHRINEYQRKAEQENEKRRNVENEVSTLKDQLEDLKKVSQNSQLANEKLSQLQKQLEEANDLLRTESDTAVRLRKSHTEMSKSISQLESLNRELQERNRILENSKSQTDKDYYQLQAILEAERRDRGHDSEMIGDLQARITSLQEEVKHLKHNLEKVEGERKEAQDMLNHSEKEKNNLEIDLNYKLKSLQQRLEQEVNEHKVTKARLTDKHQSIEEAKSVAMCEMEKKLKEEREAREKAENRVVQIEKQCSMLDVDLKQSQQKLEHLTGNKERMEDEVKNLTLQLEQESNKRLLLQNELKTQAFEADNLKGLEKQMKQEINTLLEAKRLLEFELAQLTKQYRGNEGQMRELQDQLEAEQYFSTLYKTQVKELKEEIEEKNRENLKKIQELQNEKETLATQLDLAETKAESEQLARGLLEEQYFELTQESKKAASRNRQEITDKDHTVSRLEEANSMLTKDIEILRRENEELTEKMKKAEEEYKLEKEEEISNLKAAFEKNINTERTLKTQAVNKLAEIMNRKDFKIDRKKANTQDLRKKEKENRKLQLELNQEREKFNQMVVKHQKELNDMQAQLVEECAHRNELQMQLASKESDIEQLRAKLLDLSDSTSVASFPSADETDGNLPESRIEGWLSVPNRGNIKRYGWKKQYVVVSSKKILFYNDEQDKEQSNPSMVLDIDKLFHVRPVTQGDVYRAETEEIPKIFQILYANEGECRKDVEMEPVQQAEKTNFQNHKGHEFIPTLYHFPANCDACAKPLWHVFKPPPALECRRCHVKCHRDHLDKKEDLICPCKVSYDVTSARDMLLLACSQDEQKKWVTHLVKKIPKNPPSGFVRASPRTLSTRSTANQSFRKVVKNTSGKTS

`CN(C)CCCNc1nccc(-c2c(-c3ccc(F)cc3)nn3cc(C(F)(F)F)ccc23)n1`: the inhibition in experiment [1] stood at 4.68%; in [2], 0.91%; in experiment [3], 2.26%; in [4] it was 0.23%; in experiment [5], 0.19%; in experiment [6], 0.57%. Besides, the inhibition is 3.33% in [7]; -1.67% in experiment [8]; 0.04% in experiment [9]; -1.36% in [10]; 0.34% in experiment [11]; -1.49% in [12]. Further, the inhibition in experiment [13] is -0.32%; in experiment [14], 1.15%; in experiment [15], 3.76%; in [16], 1.88%; in [17] it was 3.07%; in experiment [18], 1.15%. The figures for the inhibition in [19] and in [20] were -0.47% and 0.76%, respectively.
